Results as given in PubChem BioAssay (Tox21).
Inconclusive results are not listed. Active and inactive are the calls of the source. Unless noted, calls follow the shape of the dose curve; as a rule, active = well fitted curve in the direction sought with a large enough effect in the repeat runs; inconclusive = weak or mixed curves; inactive = no such curve, though single readings can be large; an effect the other way counts as inactive or inconclusive.

How the values were obtained:
[1] = qHTS assay to identify small molecule agonists of the hypoxia (HIF-1) signaling pathway - cell viability counter screen (AID 1224844; calls by dose curve; also: nearly all actives have a fitted effect of over 50% in size)
How it was run: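 CellTiter-Glo luminescence read-out, 30 min RT, taken in the same wells as the beta-lactamase HRE reporter assay; HRE-bla ME-180 cells, 0.5% dialyzed FBS, 17 hr compound treatment at 37C, 5% CO2.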

[2] = qHTS assay to identify small molecule agonists of H2AX (AID 1224845; active = well fitted activation curve with a large enough effect in the signal ratio in the repeat runs, not every such curve was filed as active; the % refers to the signal ratio)
How it was run: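 Phospho-H2AX Ser139 measured by HTRF (ex 320 nm; em 665 and 620 nm) after 24 hr antibody incubation. Compounds, 15 concentrations, 0.76% DMSO, were applied to CHO-K1 cells for 3hr at 37C before lysis.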

[3] = qHTS assay to identify small molecule agonists of the hypoxia (HIF-1) signaling pathway (AID 1224846; active = well fitted activation curve with a large enough effect in the signal ratio in the repeat runs, not every such curve was filed as active; the % refers to the signal ratio)
How it was run: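 Beta-lactamase FRET read-out (CCF4-AM substrate) from ME-180 cells carrying an HRE-driven bla reporter, after 17 hrs compound exposure at 37C/5% CO2. Cells were seeded at 2,000 per well in 0.5% dialyzed FBS medium and preincubated 5 hrs.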

[4] = qHTS assay to identify small molecule agonists of H2AX - cell viability counter screen (AID 1224847; calls by dose curve; also: top concentration of the series differs between compounds; nearly all actives have a fitted effect of over 30% in size)
How it was run: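 Compounds tested at 15 concentrations were incubated 3 hr at 37C with wild-type CHO-K1 cells; cellular ATP-based luminescence (CellTiter-Glo) indicated viability.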

[5] = qHTS RealTime-Glo MT Cell Viability Assay in HepG2 cells - 24 hour (AID 1224867); also: nearly all actives have a fitted effect of over 50% in size
How it was run: (§1)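 HepG2 suspension premixed with RealTime-Glo reagents is plated at 600 cells per well and left 5 h at 37 C/5% CO2. Compounds in DMSO then go in, and bioluminescence reflecting viable cell number is recorded over 40 h.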

[6] = qHTS RealTime-Glo MT Cell Viability Assay in HEK293 cells - 32 hour (AID 1224868); also: top concentration of the series differs between compounds; nearly all actives have a fitted effect of over 50% in size
How it was run: (§2)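 Reads taken at 0, 8, 16, 24, 32 and 40 h from the same wells. HEK293 cells (600/well) carried RealTime-Glo reagents from seeding, with compound added after a 5 h settle at 37 C.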

[7] = A CellTox Green Cytotoxicity Assay to monitor cytotoxicity in HEK293 cells - 0 hour (AID 1224869); also: nearly all actives have a fitted effect of over 50% in size
How it was run: (§3)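 Read-out: fluorescence of a cell-impermeant cyanine dye staining DNA of dead cells, proportional to cytotoxicity. HEK293, 600 cells/well with reagent, compound (23 nL DMSO) added after 5 h; reads at 0, 8, 16, 24, 32, 40 h.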

[8] = qHTS RealTime-Glo MT Cell Viability Assay in HepG2 cells - 40 hour (AID 1224870); also: nearly all actives have a fitted effect of over 50% in size
How it was run: (§4)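 Real-time viability: cells seeded at 600 per well together with NanoLuc and cell-permeant prosubstrate, compounds added after 5 h incubation. Luminescence tracked at 0, 8, 16, 24, 32 and 40 h of exposure.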

[9] = A CellTox Green Cytotoxicity Assay to monitor cytotoxicity in HEK293 cells - 40 hour (AID 1224871); also: nearly all actives have a fitted effect of over 45% in size
How it was run: as §3

[10] = qHTS RealTime-Glo MT Cell Viability Assay in HEK293 cells - 16 hour (AID 1224872)
How it was run: as §2

[11] = qHTS RealTime-Glo MT Cell Viability Assay in HepG2 cells - 8 hour (AID 1224873); also: nearly all actives have a fitted effect of over 55% in size
How it was run: as §4

[12] = qHTS RealTime-Glo MT Cell Viability Assay in HEK293 cells - 40 hour (AID 1224874); details: RealTime-Glo luminescence; max response: stronger effect = lower value; also: nearly all actives have a fitted effect of over 50% in size
How it was run: (§5)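 Luminescence readout at each listed time point; HEK293, 600 cells/well, RealTime-Glo MT reagent added with cells; compounds pinned (23 nL in DMSO) after 5 h at 37 C; continuous culture at 37 C.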

[13] = A CellTox Green Cytotoxicity Assay to monitor cytotoxicity in HepG2 cells - 16 hour (AID 1224876); also: nearly all actives have a fitted effect of over 45% in size
How it was run: (§6)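 HepG2, 600 cells/well premixed w/ CellTox Green; 5 h settle, 37 C/5% CO2; pintool cpd add (DMSO); 37 C, 40 h; fluorescence read at 0, 8, 16, 24, 32, 40 h.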

[14] = qHTS RealTime-Glo MT Cell Viability Assay in HepG2 cells - 32 hour (AID 1224877); also: nearly all actives have a fitted effect of over 55% in size
How it was run: as §1

[15] = A CellTox Green Cytotoxicity Assay to monitor cytotoxicity in HepG2 cells - 24 hour (AID 1224878); also: nearly all actives have a fitted effect of over 45% in size
How it was run: as §6

[16] = A CellTox Green Cytotoxicity Assay to monitor cytotoxicity in HepG2 cells - 40 hour (AID 1224879); also: nearly all actives have a fitted effect of over 40% in size
How it was run: as §6

[17] = qHTS RealTime-Glo MT Cell Viability Assay in HEK293 cells - 0 hour (AID 1224880); also: top concentration of the series differs between compounds; nearly all actives have a fitted effect of over 45% in size
How it was run: as §5

[18] = A CellTox Green Cytotoxicity Assay to monitor cytotoxicity in HEK293 cells - 24 hour (AID 1224875); also: nearly all actives have a fitted effect of over 45% in size
How it was run: as §3

[19] = qHTS assay to identify small molecule antagonists of the estrogen related receptor (ERR) signaling pathway from Tox21 library (AID 1224848); also: nearly all actives have a fitted effect of over 50% in size
How it was run: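 ERR cell line, 2,000 cells/well. 6 h settle, then compound (DMSO) added; 18 h at 37 C; ONE-Glo luminescence after 30 min RT.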

[20] = qHTS assay to identify small molecule agonists of the estrogen related receptor (ERR) signaling pathway from Tox21 library (AID 1224849; calls by dose curve; also: nearly all actives have a fitted effect of over 15% in size); details: ERR reporter cell line, ONE-Glo luciferase, 18 h; at 92.4 µM (top of the series) unless noted
How it was run: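 Luminescence readout (ONE-Glo, 30 min RT) after 18 h compound exposure at 37 C of NTP-supplied ERR reporter cells; cells were plated 6 h before compound addition by pin tool.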
% is scaled to controls: 0 for no effect and ±100 for the full control effect.

COC(=O)CSc1cc(N=c2sc(=O)n3n2CCCC3)c(F)cc1Cl
inactive: Potency [1] | Potency [2] | outcome [3] | Potency [4] | Potency [5] | Potency [6] | Potency [7] | Potency [8] | Potency [9] | Potency [10] | Potency [11] | max response [12] 3.98% | Potency [13] | Potency [14] | Potency [15] | Potency [16] | Potency [17]

CC1=CCC(C(C)C)C=C1 (stereo unspecified)
inactive: Potency [1] | Potency [2] | outcome [3] | Potency [4] | Potency [5] | Potency [6] | Potency [7] | Potency [8] | Potency [9] | Potency [11] | Potency [18] | Potency [13] | Potency [14] | Potency [15] | Potency [16] | Potency [17]

COC(Cc1ccccc1)OC
inactive: Potency [1] | Potency [2] | outcome [3] | Potency [4] | Potency [5] | Potency [7] | Potency [8] | Potency [9] | Potency [10] | Potency [11] | max response [12] 17.4% | Potency [18] | Potency [13] | Potency [14] | Potency [15] | Potency [16]

NC(N)=N/N=C/c1c(Cl)cccc1Cl
inactive: Potency [1] | Potency [2] | Potency [4] | Potency [19] | activity change, positive = activation [20] -17.6% [at 42.5 µM] | Potency [5] | Potency [6] | Potency [7] | Potency [8] | Potency [9] | Potency [10] | Potency [11] | max response [12] -22.8% | Potency [18] | Potency [13] | Potency [14]

CC(C)(Oc1ccc(Cl)cc1)C(=O)OCCCOC(=O)C(C)(C)Oc1ccc(Cl)cc1
inactive: Potency [1] | Potency [2] | outcome [3] | Potency [5] | Potency [6] | Potency [7] | Potency [8] | Potency [9] | Potency [11] | max response [12] -17.7% | Potency [18] | Potency [13] | Potency [14] | Potency [15] | Potency [16] | Potency [17]

COc1ccc(OC)c(OC)c1
inactive: Potency [1] | Potency [2] | outcome [3] | Potency [5] | Potency [7] | Potency [8] | Potency [9] | Potency [11] | max response [12] 15.8% | Potency [18] | Potency [13] | Potency [14] | Potency [15] | Potency [16] | Potency [17]
